# Source: PubChem BioAssay AID2227 (Johns Hopkins Ion Channel Center, 2009)
# The whole screen tested about 310,000 compounds, of which about 1,300 (0.42%) were called active.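 Rule for the calls: active = B-score of calcium response area above 5 SD of library B-scores, with initial fluorescence ratio within 5 SD of library; inactive = the rest.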 The sample as a whole holds a higher share of actives than the screen did.
# Biological target: Short transient receptor potential channel 4 (Mus musculus) (UniProt Q9QUQ5)
# Test: TRPC4 channel potentiators under submaximal DAMGO – cell-based, mouse TRPC4beta, HEK293 mu-opioid, Fluo-4 calcium, primary screen (AID 2227);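 for B-score: B-score of integrated fluorescence ratio over time as area under calcium response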
# Conditions: DAMGO EC20, Fluo-4 Ca2+ flux, at 10 µM; active compounds read high
# Sequence of Short transient receptor potential channel 4 (Mus musculus) (Q9QUQ5 whole entry, looked up): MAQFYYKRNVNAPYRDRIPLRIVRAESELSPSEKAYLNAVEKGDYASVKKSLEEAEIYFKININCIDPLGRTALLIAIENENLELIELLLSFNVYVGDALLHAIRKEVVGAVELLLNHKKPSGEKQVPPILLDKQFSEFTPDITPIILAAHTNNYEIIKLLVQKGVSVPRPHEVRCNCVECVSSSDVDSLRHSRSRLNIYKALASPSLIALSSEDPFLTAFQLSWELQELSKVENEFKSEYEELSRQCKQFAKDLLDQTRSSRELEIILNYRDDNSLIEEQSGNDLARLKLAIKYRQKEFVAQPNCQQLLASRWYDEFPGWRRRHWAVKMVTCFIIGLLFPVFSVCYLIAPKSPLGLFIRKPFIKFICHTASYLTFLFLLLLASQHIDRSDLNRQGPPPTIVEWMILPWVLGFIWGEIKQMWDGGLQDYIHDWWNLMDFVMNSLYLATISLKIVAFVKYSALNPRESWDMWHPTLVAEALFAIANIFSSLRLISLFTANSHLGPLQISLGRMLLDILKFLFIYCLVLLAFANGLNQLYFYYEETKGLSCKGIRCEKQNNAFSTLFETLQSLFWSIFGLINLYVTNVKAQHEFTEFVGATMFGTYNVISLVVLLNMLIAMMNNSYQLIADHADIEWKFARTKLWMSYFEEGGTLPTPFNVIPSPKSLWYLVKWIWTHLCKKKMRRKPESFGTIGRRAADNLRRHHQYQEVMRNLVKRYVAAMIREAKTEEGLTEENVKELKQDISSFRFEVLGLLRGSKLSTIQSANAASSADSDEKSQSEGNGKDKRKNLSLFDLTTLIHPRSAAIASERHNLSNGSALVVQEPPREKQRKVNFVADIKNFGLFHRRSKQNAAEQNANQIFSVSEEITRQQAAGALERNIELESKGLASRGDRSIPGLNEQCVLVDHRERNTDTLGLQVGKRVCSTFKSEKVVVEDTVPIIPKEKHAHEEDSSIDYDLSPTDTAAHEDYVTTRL
row,Compound,B-score
1,O=C(Cc1ccccc1[N+](=O)[O-])N1CCN(Cc2ccc3c(c2)OCO3)CC1,inactive
2,CCN1CCN(Cc2cc(OC)c3c(c2)OCO3)CC1,11 (active)
3,Cc1ccc2c(c1)=C/C(=C\c1c(O)[nH]c(=O)[nH]c1=O)C(=O)N=2,inactive
4,COC(=O)C(O)(c1ccc(NC(=O)c2ccco2)c(OC)c1)C(F)(F)F (stereo not given),12 (active)
5,O=c1c2ccccc2nc(-c2ccco2)n1-c1ccc(Br)cn1,inactive
6,O=c1c2ccccc2nc(-c2ccccc2)n1-c1ccccn1,inactive
7,Cc1ccc(-c2nc3ccccc3c(=O)n2-c2ccc(Br)cn2)cc1,12 (active)
8,CCOC(=O)C(O)(c1ccc(N)c(OC)c1)C(F)(F)F (stereo not given),inactive
9,CC(=NCc1ccc2c(c1)OCO2)c1c(O)[nH]c(=O)[nH]c1=O,inactive
10,O=c1[nH]c(=S)n(C2CC2)c(O)c1/C=N/N1CCOCC1,inactive
11,CCN1CC2C3CCC(C)(O3)C2C1 (stereo not given),15 (active)
12,CCOC(=O)C(O)(c1ccc(NC(=O)c2ccco2)c(OC)c1)C(F)(F)F (stereo not given),inactive
13,Cc1ccc(N(C)C(=O)Oc2cccc3ccc(C)nc23)cc1,inactive
14,Cc1cc2ccccn2c1C(C[N+](=O)[O-])c1c(F)cccc1Cl (stereo not given),inactive
15,CNC(=O)O/N=C(\N)Cc1csc2ccccc12,inactive
16,O=C(Cn1c(=O)n(CC2CS2)c2ccccc21)N1CCCCC1 (stereo not given),inactive
17,CN(C)C(=O)Oc1ccc2c(c1)O/C(=C\c1ccccc1)C2=O,inactive
18,COC(=O)C1=C(c2cc3ccccc3s2)C[C@@H]2CC[C@H]1N2C(=O)NCCO,inactive
19,Fc1ccc(N2CCN(Cc3ccc4c(c3)OCO4)CC2)cc1,inactive
20,COc1ccccc1C1=NCc2nnc(CSC)n2-c2ccc(Cl)cc21,inactive
